“And” between values parts separate entries of the source, which are not always exact repeats. Equal values may be shown once. Records with an inconclusive call do not appear. The source made the active and inactive calls. How the source made its calls, unless noted: active means hit-call score of the fitted dose curve at least 0.9, where 1 is the maximum; inactive means score below 0.9.

The results in this text go back to PubChem BioAssay (EPA / NIEHS).

In test [1] the target is Retinoic acid receptor RXR-alpha (Homo sapiens) (UniProt P19793). The test can be described thus: ATG_RXRa_TRANS: Attagene TRANS-FACTORIAL HepG2 Assay for human Retinoid X Receptor alpha (RXRa) (AID 2283012; active means hit-call score of the fitted dose curve at least 0.9, where 1 is the maximum). The method, boiled down:
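Cells (HepG2) carried transiently transfected GAL4-responsive reporter units. Following a 24 h chemical incubation, reporter mRNA induction was read via RT-PCR fragment analysis; DMSO served as negative control and baseline.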

In test [2] the target is human Retinoid X Receptor beta (RXRb), RXRB (gene 6257) (UniProt P28702). The test can be described thus: ATG_RXRb_TRANS: Attagene TRANS-FACTORIAL HepG2 Assay for human Retinoid X Receptor beta (RXRb) (AID 2283013; active means hit-call score of the fitted dose curve at least 0.9, where 1 is the maximum). The method, boiled down:
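Multiplexed TRANS reporter assay in HepG2; 24 h dosing; reporter mRNA by RT-PCR/CE fluorescence; gain-of-signal relative to DMSO.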

Test [3] has as its target human Thyroid Receptor alpha (THRa1), THRA (gene 7067) (UniProt P10827). The test can be described thus: ATG_THRa1_TRANS: Attagene TRANS-FACTORIAL HepG2 Assay for human Thyroid Receptor alpha (THRa1) (AID 2283014; active means hit-call score of the fitted dose curve at least 0.9, where 1 is the maximum). In a few lines:
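Transcripts from GAL4-UAS-driven reporters, measured after 24 h compound exposure by RT-PCR plus capillary electrophoresis of 6-FAM-labeled fragments, were fitted for gain of signal relative to DMSO. Cells: transiently transfected HepG2 expressing NR-Gal4 chimeras.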

Read-out in test [4]: E-selectin (Homo sapiens) (UniProt P16581)
The test can be described thus: BSK_3C_Eselectin: BioMAP Diversity Plus: 3C Assay for Eselectin Biomarker Activity (AID 2283015).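 Further: cell surface E-selectin protein quantified by ELISA 24 h after dosing.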 The conditions noted are these: primary human endothelial cells (HUVEC); actives raise or lower the signal. In a few lines: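 E-selectin ELISA readout, fitted bidirectionally relative to DMSO, taken 24 h post-dosing in HUVEC cultures of the 3C system. Overt cytotoxicity tracked with sulforhodamine B staining of parallel wells.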

Read-out in test [5]: Interleukin-1 alpha (IL1a), IL1A (gene 3552)
The test can be described thus: BSK_BE3C_IL1a: BioMAP Diversity Plus: BE3C Assay for Interleukin-1 alpha (IL1a) Biomarker Activity (AID 2283016). The conditions noted are these: primary human bronchial epithelial cells; actives raise or lower the signal. In a few lines:
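Cultures of primary human bronchial epithelial cells receive test chemical. After 24 h, IL-1a is quantified by ELISA, while parallel wells are fixed in TCA and SRB-stained for total protein. Changes in either direction are fitted relative to DMSO.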

Read-out in test [6]: Monocyte Chemoattractant Protein-1 (MCP1), CCL2 (gene 6347)
The test can be described thus: BSK_3C_MCP1: BioMAP Diversity Plus: 3C Assay for Monocyte Chemoattractant Protein-1 (MCP1) Biomarker Activity (AID 2283017). The note with it: primary human endothelial cells (HUVEC); actives raise or lower the signal. In a few lines: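 MCP-1 was measured by ELISA 24 h after dosing in primary HUVEC 3C cultures and fitted in both directions relative to DMSO; cytotoxicity was checked by SRB total-protein staining in parallel wells.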

Read-out in test [7]: Monocyte Chemoattractant Protein-1 (MCP1), CCL2 (gene 6347)
Nature of the test: BSK_4H_MCP1: BioMAP Diversity Plus: 4H Assay for Monocyte Chemoattractant Protein-1 (MCP1) Biomarker Activity (AID 2283018). The conditions noted are these: primary human endothelial cells (HUVEC); actives raise or lower the signal. The method, boiled down: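 Readout: MCP-1 ELISA on compound-treated HUVEC, sampled 24 h post-dosing. Baseline and negative control DMSO; bidirectional fit. Overt toxicity checked alongside by sulforhodamine B protein staining at time of biomarker measurement.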

Read-out in test [8]: Human Leukocyte Antigen - DR isotype (HLADR), HLA-DRA (gene 3122)
Nature of the test: BSK_3C_HLADR: BioMAP Diversity Plus: 3C Assay for Human Leukocyte Antigen - DR isotype (HLADR) Biomarker Activity (AID 2283019).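 On outcome: ELISA of cell-surface HLA-DR on HUVEC 24 h after dosing.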 The note with it: primary human endothelial cells (HUVEC); actives raise or lower the signal. The method, boiled down: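 Bidirectional fitting against DMSO was applied to the HLA-DR ELISA signal from human umbilical vein endothelial cells, 24 h post-dose. Cytotoxicity came from parallel SRB total-protein staining; 3C proliferation was counted by SRB at 48 h.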

Read-out in test [9]: Interleukin-8 (IL8), CXCL8 (gene 3576)
The test can be described thus: BSK_3C_IL8: BioMAP Diversity Plus: 3C Assay for Interleukin-8 (IL8) Biomarker Activity (AID 2283020). The conditions noted are these: primary human endothelial cells (HUVEC); actives raise or lower the signal. In a few lines: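 Human vascular endothelial cells (umbilical vein) in the 3C system; IL-8 level detected by ELISA at 24 h post-dose, with DMSO as baseline.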

Read-out in test [10]: Monokine induced gamma interferon (MIG), CXCL9 (gene 4283)
The test can be described thus: BSK_3C_MIG: BioMAP Diversity Plus: 3C Assay for Monokine induced gamma interferon (MIG) Biomarker Activity (AID 2283021). The note with it: primary human endothelial cells (HUVEC); actives raise or lower the signal. In a few lines:
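After 24 h of treatment, human umbilical vein endothelial cultures (3C system) had their MIG biomarker level determined by ELISA, with DMSO serving as negative control.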

Test [11] addresses human Vitamin D Receptor (VDR), VDR (gene 7421) (UniProt P11473). The test can be described thus: ATG_VDR_TRANS: Attagene TRANS-FACTORIAL HepG2 Assay for human Vitamin D Receptor (VDR) (AID 2283022; active means hit-call score of the fitted dose curve at least 0.9, where 1 is the maximum). The method, boiled down: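 Transactivation by an exogenous VDR-Gal4 chimera in transiently transfected HepG2 cells was measured as reporter transcript level 24 hours after chemical treatment. RT-PCR products were analysed by capillary electrophoresis and fitted in the positive direction relative to DMSO.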

The nature of test [12]: BSK_3C_SRB: Viability Assessment in the BioMAP Diversity Plus: 3C Assay (AID 2283023).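 Further: fitted both ways against DMSO so a hit may be signal rise or drop.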 The note with it: primary human endothelial cells (HUVEC). In a few lines: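 Cytotoxicity readout in parallel HUVEC 3C cultures: after 24 h compound exposure, cells fixed with 10% TCA, stained with 0.1% SRB and read at 560 nm. Gain or loss relative to DMSO fitted.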
Read-out in test [13]: Matrix Metallopeptidase 1 (MMP1), MMP1 (gene 4312)
The test can be described thus: BSK_BE3C_MMP1: BioMAP Diversity Plus: BE3C Assay for Matrix Metallopeptidase 1 (MMP1) Biomarker Activity (AID 2283024). The note with it: primary human bronchial epithelial cells; actives raise or lower the signal. In a few lines:
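Dose cells, wait 24 h, run MMP1 ELISA; cells are human bronchial epithelial primaries. Both increases and decreases relative to DMSO counted.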

The nature of test [14]: BSK_3C_Vis: BioMAP Diversity Plus: 3C Assay for Morphology Visualization (AID 2283025).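 Further: fitted both ways so gain or loss versus DMSO counts.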 The conditions noted are these: primary human endothelial cells (HUVEC). In a few lines: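 Endothelial cells from human umbilical vein were treated with test chemicals for 24 h and inspected by light microscopy for changes in cell conformation.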
Test [15] is described as follows: BSK_4H_SRB: Viability Assessment in the BioMAP Diversity Plus: 4H Assay (AID 2283027).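 Further: cells exposed to compound for 24 h before staining.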 The conditions noted are these: primary human endothelial cells (HUVEC). The method, boiled down: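 Human umbilical vein endothelial cells, 24 h after chemical dosing; total protein measured by 0.1% sulforhodamine B staining after 10% TCA fixation, read at 560 nm. Bidirectional fitting against DMSO.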

Read-out in test [16]: Thrombomodulin, THBD (gene 7056)
The test can be described thus: BSK_3C_Thrombomodulin: BioMAP Diversity Plus: 3C Assay for Thrombomodulin Biomarker Activity (AID 2283029). The conditions noted are these: primary human endothelial cells (HUVEC); actives raise or lower the signal. The method, boiled down: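 Thrombomodulin ELISA, human primary HUVEC, 24 h post-dose; data fitted in both directions relative to DMSO.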

Read-out in test [17]: Urokinase-type plasminogen activator receptor (uPAR), PLAUR (gene 5329)
Nature of the test: BSK_4H_uPAR: BioMAP Diversity Plus: 4H Assay for Urokinase-type plasminogen activator receptor (uPAR) Biomarker Activity (AID 2283030). The note with it: primary human endothelial cells (HUVEC); actives raise or lower the signal. The method, boiled down: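 uPAR level read by ELISA on HUVEC cultures (BioMAP 4H) 24 h post-dosing, analyzed for gain or loss relative to DMSO. Parallel SRB staining assessed overt cytotoxicity.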

Read-out in test [18]: Pselectin, SELP (gene 6403)
Nature of the test: BSK_4H_Pselectin: BioMAP Diversity Plus: 4H Assay for Pselectin Biomarker Activity (AID 2283026). The note with it: primary human endothelial cells (HUVEC); actives raise or lower the signal. In a few lines: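 Human vascular endothelium from umbilical vein; P-selectin measured by ELISA at 24 h post-dose, with cytotoxicity checked by sulforhodamine B total-protein staining in parallel cultures (0.1% SRB after 10% TCA fixation, read at 560 nm).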

A short description of test [19]: BSK_BE3C_SRB: Viability Assessment in the BioMAP Diversity Plus: BE3C Assay (AID 2283028). The note with it: primary human bronchial epithelial cells. In a few lines:
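Cytotoxicity read-out: SRB (0.1%) staining of TCA-fixed (10%) human lung bronchial epithelial cells, absorbance 560 nm, 24 h post-dosing. Curves fitted both directions relative to DMSO.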

The target of test [20] is human RAR-related Orphan Receptor gamma (RORg), RORC (gene 6097) (UniProt P51449). The test can be described thus: ATG_RORg_TRANS: Attagene TRANS-FACTORIAL HepG2 Assay for human RAR-related Orphan Receptor gamma (RORg) (AID 2283011; active means hit-call score of the fitted dose curve at least 0.9, where 1 is the maximum). In a few lines:
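Reporter transcripts from a transfected RORg-GAL4 chimera in HepG2 cells were quantified 24 h after dosing by RT-PCR, 6-FAM labelling, HpaI digestion and capillary electrophoresis; increases over DMSO baseline were fitted.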

human Vitamin D Receptor (VDR), VDR (gene 7421), sequence (P11473 whole entry, looked up, the tested form may be a part): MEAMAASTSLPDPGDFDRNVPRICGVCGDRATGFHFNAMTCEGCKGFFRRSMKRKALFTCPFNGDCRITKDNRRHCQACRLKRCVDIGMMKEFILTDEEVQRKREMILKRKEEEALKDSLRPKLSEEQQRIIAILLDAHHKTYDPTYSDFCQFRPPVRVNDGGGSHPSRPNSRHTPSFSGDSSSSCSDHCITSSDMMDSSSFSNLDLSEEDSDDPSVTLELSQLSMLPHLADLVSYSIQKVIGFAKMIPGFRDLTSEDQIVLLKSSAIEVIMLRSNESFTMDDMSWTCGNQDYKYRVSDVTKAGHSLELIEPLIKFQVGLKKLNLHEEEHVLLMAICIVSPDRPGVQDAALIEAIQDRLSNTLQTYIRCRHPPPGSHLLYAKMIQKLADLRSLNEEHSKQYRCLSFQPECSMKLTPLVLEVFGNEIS
E-selectin (Homo sapiens), sequence (P16581 whole entry, looked up): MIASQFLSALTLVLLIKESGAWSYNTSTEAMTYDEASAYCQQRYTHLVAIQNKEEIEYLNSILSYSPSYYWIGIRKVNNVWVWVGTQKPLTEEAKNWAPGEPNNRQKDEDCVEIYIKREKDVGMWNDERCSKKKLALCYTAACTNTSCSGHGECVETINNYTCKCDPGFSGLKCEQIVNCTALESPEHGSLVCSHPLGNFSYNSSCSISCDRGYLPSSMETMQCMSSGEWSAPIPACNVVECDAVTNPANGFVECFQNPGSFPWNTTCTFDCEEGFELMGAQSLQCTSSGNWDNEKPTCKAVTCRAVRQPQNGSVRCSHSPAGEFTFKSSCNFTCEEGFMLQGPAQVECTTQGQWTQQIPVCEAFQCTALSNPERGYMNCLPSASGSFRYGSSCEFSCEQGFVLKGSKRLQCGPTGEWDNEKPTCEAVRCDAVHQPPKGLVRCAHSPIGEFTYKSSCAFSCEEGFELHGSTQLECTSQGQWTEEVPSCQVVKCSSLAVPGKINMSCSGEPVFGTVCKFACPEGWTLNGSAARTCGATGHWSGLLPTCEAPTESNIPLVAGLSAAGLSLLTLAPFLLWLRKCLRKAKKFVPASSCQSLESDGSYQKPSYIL
human Retinoid X Receptor beta (RXRb), RXRB (gene 6257), sequence (P28702 whole entry, looked up): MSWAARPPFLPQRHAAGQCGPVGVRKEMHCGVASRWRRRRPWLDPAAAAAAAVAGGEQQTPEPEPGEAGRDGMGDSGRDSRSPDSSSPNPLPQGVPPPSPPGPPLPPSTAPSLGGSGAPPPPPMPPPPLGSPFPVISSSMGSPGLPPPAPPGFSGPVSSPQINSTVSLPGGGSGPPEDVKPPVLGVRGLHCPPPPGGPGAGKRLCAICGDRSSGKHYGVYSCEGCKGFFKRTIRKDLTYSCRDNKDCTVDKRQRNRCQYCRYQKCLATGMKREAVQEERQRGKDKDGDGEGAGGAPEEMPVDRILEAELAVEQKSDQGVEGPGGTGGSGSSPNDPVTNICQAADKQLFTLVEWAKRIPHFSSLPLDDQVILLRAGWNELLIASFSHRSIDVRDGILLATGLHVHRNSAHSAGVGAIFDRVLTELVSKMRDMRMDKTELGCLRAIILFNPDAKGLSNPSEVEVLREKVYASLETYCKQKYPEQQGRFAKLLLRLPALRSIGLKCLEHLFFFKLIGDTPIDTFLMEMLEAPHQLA
human Thyroid Receptor alpha (THRa1), THRA (gene 7067), sequence (P10827 whole entry, looked up, the tested form may be a part): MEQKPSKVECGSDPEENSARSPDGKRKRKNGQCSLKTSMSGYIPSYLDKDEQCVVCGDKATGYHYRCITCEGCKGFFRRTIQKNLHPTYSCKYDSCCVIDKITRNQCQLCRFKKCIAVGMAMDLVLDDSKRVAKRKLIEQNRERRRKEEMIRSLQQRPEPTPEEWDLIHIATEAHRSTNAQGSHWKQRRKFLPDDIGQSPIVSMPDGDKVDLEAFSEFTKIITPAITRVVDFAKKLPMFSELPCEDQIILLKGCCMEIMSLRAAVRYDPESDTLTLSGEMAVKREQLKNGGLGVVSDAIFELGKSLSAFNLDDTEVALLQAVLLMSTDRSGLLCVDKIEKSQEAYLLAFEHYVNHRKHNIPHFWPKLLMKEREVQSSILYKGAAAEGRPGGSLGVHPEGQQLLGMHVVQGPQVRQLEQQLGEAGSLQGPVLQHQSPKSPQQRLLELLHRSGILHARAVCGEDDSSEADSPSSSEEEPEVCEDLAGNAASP
Retinoic acid receptor RXR-alpha (Homo sapiens), sequence (P19793 whole entry, looked up, the tested form may be a part): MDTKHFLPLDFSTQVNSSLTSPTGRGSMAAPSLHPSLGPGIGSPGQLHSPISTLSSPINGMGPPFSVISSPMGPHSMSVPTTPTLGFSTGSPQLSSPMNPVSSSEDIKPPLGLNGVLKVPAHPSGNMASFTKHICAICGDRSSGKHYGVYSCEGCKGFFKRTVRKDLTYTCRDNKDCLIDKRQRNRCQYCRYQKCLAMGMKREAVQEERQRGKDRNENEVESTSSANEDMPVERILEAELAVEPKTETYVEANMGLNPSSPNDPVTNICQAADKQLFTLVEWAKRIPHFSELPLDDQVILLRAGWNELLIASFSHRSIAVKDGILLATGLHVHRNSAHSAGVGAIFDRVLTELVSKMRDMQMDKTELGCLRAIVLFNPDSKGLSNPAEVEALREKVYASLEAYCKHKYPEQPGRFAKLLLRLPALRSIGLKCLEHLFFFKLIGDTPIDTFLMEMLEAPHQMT
human RAR-related Orphan Receptor gamma (RORg), RORC (gene 6097), sequence (P51449 whole entry, looked up, the tested form may be a part): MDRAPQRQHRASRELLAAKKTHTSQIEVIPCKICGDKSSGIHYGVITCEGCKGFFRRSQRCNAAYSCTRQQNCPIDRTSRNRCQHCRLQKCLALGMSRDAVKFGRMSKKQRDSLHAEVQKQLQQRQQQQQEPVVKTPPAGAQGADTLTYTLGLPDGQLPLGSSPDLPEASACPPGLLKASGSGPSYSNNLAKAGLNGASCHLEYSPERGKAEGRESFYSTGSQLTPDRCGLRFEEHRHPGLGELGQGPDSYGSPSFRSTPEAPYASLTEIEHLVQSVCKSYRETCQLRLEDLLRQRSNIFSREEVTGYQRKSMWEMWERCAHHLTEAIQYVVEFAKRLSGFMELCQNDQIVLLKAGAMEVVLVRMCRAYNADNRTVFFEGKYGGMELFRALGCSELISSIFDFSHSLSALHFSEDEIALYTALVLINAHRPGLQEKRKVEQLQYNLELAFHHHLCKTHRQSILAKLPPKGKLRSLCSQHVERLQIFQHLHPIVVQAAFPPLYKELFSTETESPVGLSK

On to `c1cc2ccc3cccc4ccc(c1)c2c34`, for which the molecule was called inactive in test [1], in [3], in [4], in test [5], in test [6] and in test [7]. Moreover, the outcome in test [8], in test [9], in test [10], in [11], in test [12] and in test [13] was inactive. The outcome in test [14], in test [15], in test [16] and in [17] was inactive. Moreover, the AC50 (commonly the concentration giving half of the maximal activity seen) in [2] was 41.4 µM (active).

For the molecule `CCOP(=S)(OCC)SCSC(C)(C)C`, the molecule was called inactive in test [1], in test [3], in [4], in [5], in test [6] and in [7]. Moreover, the outcome in test [9], in [10], in test [11], in [12], in [13] and in [14] was inactive. Moreover, the outcome in [15], in test [16] and in test [17] was inactive. Moreover, the AC50 was 25.7 µM (active) and 24.6 µM (active) in test [2]; 32.5 µM (active) in [8].

Regarding `CCNc1nc(NC(C)C)nc(SC)n1`, the molecule was classed as inactive in test [1], in [2], in test [3], in test [4], in [5] and in test [6]. For the same molecule, the outcome in [7], in [8], in test [9], in test [10], in test [11] and in test [12] was inactive. The outcome in test [13], in [14], in test [18], in test [15], in test [19] and in test [16] was inactive. In [17], the result was inactive.

Consider `Cc1cc(O)ccc1Cl`, for which the molecule was called inactive in test [20], in test [1], in [2], in test [3], in test [4] and in test [5]. Moreover, the outcome in [6], in test [7], in test [8], in test [10], in [11] and in test [12] was inactive. For the same molecule, the result in test [13], in test [14], in test [15], in test [16] and in test [17] was inactive.

Turning to `O=NN(c1ccccc1)c1ccccc1`, the result in test [20], in test [4], in test [5], in test [6], in test [7] and in [8] was inactive. Moreover, the outcome in test [10], in test [12], in [13], in [14], in [15] and in test [16] was inactive. Besides, the outcome in [17] was inactive. For the same molecule, the half-maximal activity concentration (AC50) in test [2] is 52.2 µM (active).

Consider `C[C@]12CCC(=O)C=C1CC[C@@H]1[C@@H]2CC[C@]2(C)C(=O)CC[C@@H]12`, for which the call in test [20], in test [1], in [2], in test [3], in test [4] and in test [5] was inactive. The outcome in test [6], in [7], in [8], in test [9], in test [10] and in test [12] was inactive. Further, the outcome in test [13], in test [14], in test [18], in test [15] and in test [16] was inactive.
